Sm TGR inh = inhibitors of Schistosoma mansoni thioredoxin glutathione reductase; Q962Y6; purified TGR, DTNB reduction, TNB absorbance 405 nm; Potency, µM (series often up to 114 µM), for inactives: top-dose activity change, negative = inhibition, hits mostly inhibitors; actives 3% (n = 360,000); also: nearly all actives have a fitted effect of over 60% in size
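TGR 20 nM + NADPH 100 uM (dispensed conc.), cpd preinc 15 min RT; start with NADPH (500 uM addition) then DTNB (15 mM addition). Kinetic TNB absorbance, 405 nm filter. Four-parameter Hill fit across titration.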
LmPK inh = LmPK (Leishmania mexicana) enzyme inhibition; Q27686; purified LmPK, Kinase-Glo ATP luminescence, 1 h; Potency, µM (doses to about 57.5 µM), inactives show top-dose activity change, negative = inhibition, hits mostly inhibitors; actives 0.37% (n = 290,000); AID 1721
Target sequence (Q27686 whole entry, looked up): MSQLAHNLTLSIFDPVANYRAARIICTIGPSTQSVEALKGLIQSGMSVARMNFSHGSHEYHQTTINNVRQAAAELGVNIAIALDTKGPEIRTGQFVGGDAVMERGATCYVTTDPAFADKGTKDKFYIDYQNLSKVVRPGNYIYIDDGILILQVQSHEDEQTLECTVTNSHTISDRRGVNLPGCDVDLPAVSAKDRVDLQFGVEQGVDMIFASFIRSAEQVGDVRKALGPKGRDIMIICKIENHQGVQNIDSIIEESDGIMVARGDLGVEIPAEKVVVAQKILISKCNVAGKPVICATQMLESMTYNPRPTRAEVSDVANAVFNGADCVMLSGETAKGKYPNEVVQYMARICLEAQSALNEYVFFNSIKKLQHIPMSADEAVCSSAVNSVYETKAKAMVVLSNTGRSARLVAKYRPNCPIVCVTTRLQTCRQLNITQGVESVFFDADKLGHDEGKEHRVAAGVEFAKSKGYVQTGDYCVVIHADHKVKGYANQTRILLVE
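Purified LmPK (0.1 nM) converted ADP (0.1 mM) to ATP with PEP (0.5 mM) in imidazole buffer pH 7.2 with KCl and MgCl2, 1 h at room temperature. ATP was read by Kinase-Glo luminescence; data normalized to uninhibited and no-enzyme controls.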
RE007 growth inh = less growth of the S. pombe RE007 Vpr strain; actives 0.21% (n = 360,000); Potency, µM (titrated, usually from 92.2 µM), without a hit: at the highest dose activity change, negative = less growth, hits mostly inhibitors; AID 651644; S. pombe RE007 Vpr strain, BacTiter-Glo ATP luminescence, 24 h; active = well fitted falling curve with a large enough effect; inconclusive = small, poorly fitted or top-dose-only effect; inactive = no such curve, though single readings can be large or run the other way; also: nearly all actives have a fitted effect of over 50% in size
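Fission yeast strain RE007, carrying one chromosomally integrated HIV-1 vpr copy, was seeded at OD 0.01 in PMG+AL medium with 23 nL pinned compound. After 24 h at 30 °C and 99% humidity, viability was read by BacTiter-Glo luminescence.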
TbPYK inhibitor = inhibitors of Trypanosoma brucei pyruvate kinase | Q57TT1 | TbPYK enzyme, Kinase-Glo Plus ATP luminescence, 45 min | Potency, µM (series often up to 76.8 µM), inactives show top-dose activity, negative = inhibition, most hits filed as inhibitors | actives 0.12% (n = 410,000); also: nearly all actives have a fitted effect of over 50% in size
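ADP (130 uM final) triggers the TbPYK reaction after compound addition; incubation is 45 min at room temperature. Kinase-Glo Plus is then added and luminescence imaged. Normalized data are fitted to concentration-effect curves.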
Numbers without * were called inactive; [ ] = another dose, or the depositor's remark. Compounds with a hit are over-represented: about 3% of the library has one in this group of screens. Unless noted, calls follow the shape of the dose curve; as a rule, active = well fitted curve in the direction sought with a large enough effect; inconclusive = small, poorly fitted or top-dose-only effect, or another doubt; inactive = no such curve, though single readings can be large; an effect the other way counts as inactive or inconclusive. % is scaled to controls: 0 for no effect and ±100 for the full control effect; potency is read from the fitted curve at half-maximal effect.

What do the screens show for `COc1ccc(C2NC(=O)N(C)C3=C2C(=O)N(c2cccc(Cl)c2)C3)cc1` (configuration not stated)?
Sm TGR inh: 1%; TbPYK inhibitor: -6%

How did O=C(CCN1C(=O)/C(=C\c2ccco2)SC1=S)Nc1ccc(C(=O)O)c(O)c1 do in these assays?
Sm TGR inh: 18µM*; LmPK inh: 3%; RE007 growth inh: -14%; TbPYK inhibitor: -15%

How did COc1ccc(C)cc1NS(=O)(=O)c1c(C(=O)N2CCCCCC2)c(C)n(C)c1C do in these assays?
Sm TGR inh: 5.6µM*; TbPYK inhibitor: 3%

Results for O=S(=O)(c1ccccc1)N1CCC2(CC1)CN(c1ccccn1)C2 ?
TbPYK inhibitor: 6%

Results for Cc1ccc(C(=O)NC(=S)Nc2cccnc2Cl)cc1 ?
Sm TGR inh: 16µM*; LmPK inh: -2%; RE007 growth inh: -12%; TbPYK inhibitor: 0%

Results for O=S(=O)(NC(=S)NC1CCCCC1)c1cccs1 ?
Sm TGR inh: 25µM*; LmPK inh: 2%; RE007 growth inh: -9%; TbPYK inhibitor: -6%

Results for O=C(c1cc(-c2ccco2)nn1-c1cccc(Cl)c1)N1CCCCC1 ?
Sm TGR inh: 7.1µM*; LmPK inh: -25%; RE007 growth inh: 16%; TbPYK inhibitor: 10µM*

What do the screens show for `CCN1C(=O)C2(C(C(=O)c3ccc(C)o3)=C(O)C(=O)N2CCCN2CCOCC2)c2ccccc21` (configuration not stated)?
Sm TGR inh: 50µM*; LmPK inh: -8%; RE007 growth inh: 9%; TbPYK inhibitor: -14%

Results for CC1CCC(N2CC(=O)N(C3CCCCC3)C(c3ccc(F)cc3)C2=O)CC1 (configuration not stated) ?
Sm TGR inh: 20%; TbPYK inhibitor: -1%

Results for COc1cc2cc(CCCOC(=O)c3ccc(C(F)(F)F)cc3)oc(=O)c2cc1OC ?
Sm TGR inh: -32%; RE007 growth inh: -7%; TbPYK inhibitor: 0%

What do the screens show for `O=C(Cn1cccc1)N1CCN(C(c2ccccc2)c2ccccc2)CC1`?
Sm TGR inh: 40µM*; LmPK inh: 8%; RE007 growth inh: -21%; TbPYK inhibitor: -3%

What do the screens show for `O=C(O)C1=C[C@H](c2ccc(Br)cc2)C[C@H](OCc2ccc(CO)cc2)O1`?
Sm TGR inh: 32µM*; LmPK inh: -5%; RE007 growth inh: 10%; TbPYK inhibitor: 2%

How did COc1cc(-c2noc(CCCC(=O)NCc3ccco3)n2)cc(OC)c1OC do in these assays?
Sm TGR inh: 45µM*; LmPK inh: 3%; RE007 growth inh: 31%; TbPYK inhibitor: -7%

What do the screens show for `Cc1ccc(CSC2=Nc3ccccc3C3=NC(CC(=O)NCc4ccco4)C(=O)N23)cc1` (configuration not stated)?
Sm TGR inh: 35µM*; LmPK inh: 3%; RE007 growth inh: 5%; TbPYK inhibitor: 1%

What do the screens show for `C=CCn1c(SCC(=O)NC2CCCC2)nc2scc(-c3ccco3)c2c1=O`?
Sm TGR inh: 11µM*; LmPK inh: 0%; RE007 growth inh: 9%; TbPYK inhibitor: -29%

What do the screens show for `Fc1ccc(C2=NN(c3ccccc3)C(c3ccco3)C2)cc1` (configuration not stated)?
Sm TGR inh: 0%; LmPK inh: -3%; RE007 growth inh: -15%; TbPYK inhibitor: 1%

What do the screens show for `O=C(NCc1ccco1)c1ccc2[nH]c(=O)c(=O)[nH]c2c1`?
Sm TGR inh: -31%; LmPK inh: 6%; RE007 growth inh: 1%; TbPYK inhibitor: 0%

Results for CCN(CC)S(=O)(=O)c1ccc(NC2c3ccccc3C(=O)N2Cc2ccc3c(c2)OCO3)cc1 (configuration not stated) ?
Sm TGR inh: 0%; LmPK inh: -8%; RE007 growth inh: 3%; TbPYK inhibitor: 5%

How did CCC(C)N(C(=O)CN1C(=O)NC2(CCc3ccccc32)C1=O)C1CCS(=O)(=O)C1 (configuration not stated) do in these assays?
Sm TGR inh: 0%; RE007 growth inh: 12%; TbPYK inhibitor: 4%

How did CCc1ccc2oc(-c3ccc(NC(C)=O)cc3)nc2c1 do in these assays?
Sm TGR inh: -3%; LmPK inh: -1%; RE007 growth inh: 5.6µM*; TbPYK inhibitor: 0%

How did O=C(/C=C/c1ccc(Cl)cc1)NCCCN1CCOCC1 do in these assays?
Sm TGR inh: -25%; LmPK inh: 1%; RE007 growth inh: 5%; TbPYK inhibitor: -3%

What do the screens show for `O=C(CCSc1ccccc1)NCCSCc1ccco1`?
Sm TGR inh: -36%; LmPK inh: 1%; RE007 growth inh: -2%; TbPYK inhibitor: -8%

What do the screens show for `CCOC(=O)CC1=C(C(=O)OCC)C(c2cccs2)C(C#N)=C(N)O1` (configuration not stated)?
Sm TGR inh: 1%; LmPK inh: -1%; RE007 growth inh: -3%; TbPYK inhibitor: -13%

Results for CN(C)c1ccc(C(=O)/C=C/c2ccccc2)cc1 ?
Sm TGR inh: 5%; LmPK inh: -12%; RE007 growth inh: -18%; TbPYK inhibitor: -1%

What do the screens show for `Cc1cc(-c2csc(NC(=O)C3=COCCO3)n2)c(C)n1C`?
Sm TGR inh: -31%; RE007 growth inh: -15%; TbPYK inhibitor: -19%

What do the screens show for `CC(c1ccon1)N(C)Cc1cn(C)nc1-c1cccc(Cl)c1` (configuration not stated)?
Sm TGR inh: 28µM*; LmPK inh: 11%; RE007 growth inh: -20%; TbPYK inhibitor: 7%

What do the screens show for `Cc1ccc(CNC(=O)CCCOc2cc(=O)n(C)c3ccccc23)o1`?
Sm TGR inh: 13µM*; LmPK inh: 0%; RE007 growth inh: 0%; TbPYK inhibitor: -11%

Results for COC(=O)c1ccccc1NC(=O)NCc1ccc2c(c1)CCN2C(=O)c1ccccc1 ?
Sm TGR inh: 9%; TbPYK inhibitor: -1%

How did COc1ccc(N2CCN(S(=O)(=O)c3ccc4c(c3)CC(C)N4C(C)=O)CC2)cc1 (configuration not stated) do in these assays?
Sm TGR inh: 0%; TbPYK inhibitor: -6%

How did Cc1ccc(Cl)cc1NC(=O)Cn1cc2c(n1)CCCCC2 do in these assays?
Sm TGR inh: 7%; TbPYK inhibitor: 1%

What do the screens show for `CCNC(=O)CN1C(=O)NC(Cc2ccccc2)(Cc2ccccc2)C1=O`?
Sm TGR inh: -4%; LmPK inh: -9%; RE007 growth inh: 8%; TbPYK inhibitor: 0%

What do the screens show for `O=c1[nH]c(=O)n(Cc2ccco2)c(O)c1C=NCc1ccco1`?
Sm TGR inh: 25µM*; LmPK inh: 20%; RE007 growth inh: 3%; TbPYK inhibitor: inconclusive

Results for C(=C\c1ccco1)/C1=NN(c2ccccc2)C(c2ccco2)C1 (configuration not stated) ?
Sm TGR inh: 28µM*; LmPK inh: -2%; RE007 growth inh: -3%; TbPYK inhibitor: -11%

What do the screens show for `Cc1ccc2cc3c(NC(=O)c4ccco4)nn(C)c3nc2c1`?
Sm TGR inh: 50µM*; LmPK inh: 0%; RE007 growth inh: 6%; TbPYK inhibitor: 1%

What do the screens show for `CCOC(=O)C1CCN(C(c2ccccn2)c2c(C)[nH]c3ccccc23)CC1` (configuration not stated)?
Sm TGR inh: 0.28µM*; LmPK inh: 12%; RE007 growth inh: -13%; TbPYK inhibitor: 0%
